Assay results taken from PubChem BioAssay (Tox21).
Where “and” joins values, the source holds several entries; their conditions need not be identical. Equal values may be shown once. Results filed as inconclusive are left out. More than one record can exist for a structure, and the calls need not agree. Calls of active or inactive are those of the source. Unless noted, calls come from the whole dose curve.

Key:
[1] = Nuclear factor erythroid 2-related factor 2/antioxidant responsive element (Nrf2/ARE) small molecule agonists: qHTS cell viability counter screen in human keratinocytes (AID 1919968; active = well fitted curve in the direction sought with a large enough effect in the repeat runs; an effect the other way counts as inactive or inconclusive; note: nearly all actives have a fitted effect of over 55% in size)
Method in brief: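 Seed 1,500 KeratinoSens cells per well, then incubate 5 h at 37 C/5% CO2. Add compounds in DMSO and incubate 23 h. Add CellTiter-Fluor, wait 1 h and read fluorescence.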

[2] = Nuclear factor erythroid 2-related factor 2/antioxidant responsive element (Nrf2/ARE) small molecule agonists: luciferase reporter gene qHTS assay in human keratinocytes (AID 1919969); note: nearly all actives have a fitted effect of over 35% in size; note: potency is the fitted concentration of half-maximal effect
[3] = target: Gonadotropin-releasing hormone receptor (Homo sapiens) (UniProt P30968); assay: Human gonadotropin-releasing hormone receptor (GnRHR) small molecule agonists, calcium flux assay in GnRHR-HEK293 cells (AID 1920063); note: nearly all actives have a fitted effect of over 35% in size
Method in brief: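 Cells: HEK293 stably expressing human GnRHR. Steps: overnight (18 h) culture, 1 h calcium dye loading at 37 C, compound addition, kinetic fluorescence read at 480/540 nm. Each compound tested at 15 concentrations in triplicate.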

[4] = target: KiSS-1 receptor (Homo sapiens) (UniProt Q969F8); assay: Human kisspeptin (KISS1R) small molecule agonists, calcium flux assay in KISS1R-HEK293 cells (AID 1920064; active = well fitted curve in the direction sought with a large enough effect in the repeat runs; an effect the other way counts as inactive or inconclusive)
Method in brief: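 Cells plated and incubated 18 h; dye added, 1 h at 37 C; compounds in DMSO pinned in; signal read at 480/540 nm every second for 3 min. Each compound tested at 15 concentrations in triplicate.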

[5] = G protein-coupled receptor (GPCR) small molecule agonists, calcium flux assay: HEK293 wild type cell line counter screen (AID 1920065)
Method in brief: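 Counter-screen of the Tox21 10K library for non-specific calcium release: dye-loaded cells received compounds in DMSO and were monitored by kinetic fluorescence (480/540 nm, 3 min). Fifteen concentrations, run in triplicate.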

[6] = p53 small molecule agonists, cell-based qHTS assay with human liver microsomes (AID 1963577);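 note: p53 response element beta-lactamase reporter cells with liver microsomes plus NADPH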
Method in brief: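 In this qHTS, p53 response-element beta-lactamase cells receive test compound together with a microsome/NADPH activating system (0.5 mg/mL final each) and are incubated 16 h at 37 C before LiveBLAzer fluorescence detection.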

[7] = p53 small molecule agonists, cell-based qHTS assay with rat liver microsomes (AID 1963578)
Method in brief: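 Agonist mode in p53RE-bla reporter cells, with compounds co-incubated 16 h at 37 C alongside 0.5 mg/mL rat liver microsomes and 0.5 mg/mL NADPH (final), followed by a 2 h LiveBLAzer detection step.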

[8] = p53 small molecule agonists, cell-based qHTS assay with human liver microsomes: qHTS cell viability counter screen (AID 1963579); note: nearly all actives have a fitted effect of over 45% in size
Method in brief: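 Metabolically activated exposure: compounds, human liver microsomes and NADPH (0.5 mg/mL final apiece) were added to p53RE-bla cells seeded 5 h earlier, left 16 h at 37 C, and then assessed for viability by CellTiter-Glo luminescence.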

[9] = p53 small molecule agonists, cell-based qHTS assay: qHTS cell viability counter screen (AID 1963581); note: nearly all actives have a fitted effect of over 45% in size
Method in brief: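 Cells: HCT-116 with p53 response element-driven beta-lactamase. Treatment: 16 h, 37 C, compounds in DMSO. Read: CellTiter-Glo luminescence after 30 min RT.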

[10] = target: Beta-2 adrenergic receptor (Homo sapiens) (UniProt P07550); assay: Adrenergic beta2 receptor (ADRB2) small molecule antagonists, cell-based qHTS assay (AID 1963592); note: series mostly up to about 92 µM; nearly all actives have a fitted effect of over 50% in size
Method in brief: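 Cells (CHO, stable ADRB2 overexpression) incubated 18-20hr at 37C; compounds added from DMSO; agonist mix (1nM isoproterenol, 100uM IBMX, 25uM Ro-20-1724) added; 0.5hr RT; d2-cAMP and anti-cAMP-cryptate added; 1hr RT; 665/615 nm read.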

[11] = target: Beta-2 adrenergic receptor (Homo sapiens) (UniProt P07550); assay: Adrenergic beta2 receptor (ADRB2) small molecule agonists, cell-based qHTS assay (AID 1963593);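 note: CHO cells stably overexpressing human ADRB2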
Method in brief: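 CHO cells stably over-expressing ADRB2 were plated overnight at 37C, then dosed with compounds plus a stimulation mix containing 100uM IBMX and 25uM Ro-20-1724 for 0.5hr at room temperature. cAMP was measured by HTRF competition, 1hr.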

[12] = target: D(2) dopamine receptor (Homo sapiens) (UniProt P14416); assay: Dopamine D2 receptor (DRD2) small molecule agonists, cell-based qHTS assay (AID 1963594); note: nearly all actives have a fitted effect of over 35% in size
Method in brief: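 HEK293 cells stably expressing human DRD2, pre-treated with PDE inhibitor Ro20-1724 (0.1 mM final) and compound 10 min at room temperature, then stimulated with NKH477 (200nM […]) for 30 min. cAMP read by HTRF (665/620 nm).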

[13] = target: D(2) dopamine receptor (Homo sapiens) (UniProt P14416); assay: Dopamine D2 receptor (DRD2) small molecule antagonists, cell-based qHTS assay (AID 1963595; active = well fitted inhibition curve with a large enough effect in the signal ratio in the repeat runs, with a control signal flat; the % refers to the signal ratio)
Method in brief: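 HTRF cAMP read-out at 665 and 620 nm emission (340 nm excitation). Antagonist mode: compounds were tested against 12 nM quinpirole in DRD2-HEK293 cells, with 200 nM NKH477 raising cAMP and 0.1 mM Ro20-1724 blocking its breakdown.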

[14] = p53 small molecule agonists, cell-based qHTS assay (AID 1963582; active = well fitted activation curve with a large enough effect in the signal ratio in the repeat runs, not every such curve was filed as active; the % refers to the signal ratio)
Method in brief: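 Quantitative HTS in p53RE-bla cells: after a 5 h settling period, compounds delivered in DMSO were left on cells for 16 h at 37 C, and reporter induction was measured as fluorescence following 2 h substrate loading.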

[15] = target: 5-hydroxytryptamine receptor 2A (Homo sapiens) (UniProt P28223); assay: 5-hydroxytryptamine receptor 2A (HTR2A) small molecule antagonists, cell-based qHTS assay (AID 1963586); note: nearly all actives have a fitted effect of over 45% in size; note: potency is the fitted concentration of half-maximal effect
Method in brief: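 Antagonist-mode intracellular calcium assay: DOI (4 nM) added after 5 min compound pre-incubation at room temperature to dye-loaded HTR2A-CHO cells. Fluorescence followed for 3 min, sampled every second.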

[16] = target: 5-hydroxytryptamine receptor 2A (Homo sapiens) (UniProt P28223); assay: 5-hydroxytryptamine receptor 2A (HTR2A) small molecule agonists, cell-based qHTS assay (AID 1963587); note: nearly all actives have a fitted effect of over 30% in size
Method in brief: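 CHO cells stably expressing human HTR2A, plated 18 h, loaded with calcium dye 1 h at 37 C. Agonist mode: compounds added and intracellular calcium fluorescence recorded kinetically for 2 min at 1 sec intervals.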

[17] = target: Muscarinic acetylcholine receptor M1 (Homo sapiens) (UniProt P11229); assay: Cholinergic receptor muscarinic 1 (CHRM1) small molecule antagonists, cell-based qHTS assay (AID 1963588); note: nearly all actives have a fitted effect of over 40% in size
Method in brief: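 CHRM1-CHO calcium-flux assay, antagonist mode. Cells were seeded 18 h, dye-loaded 1 h at 37 C and given compound for 5 min at RT, then acetylcholine was added at 50nM. FDSS fluorescence was read 3 min; 15 concentrations, three runs.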

[18] = target: Muscarinic acetylcholine receptor M1 (Homo sapiens) (UniProt P11229); assay: Cholinergic receptor muscarinic 1 (CHRM1) small molecule agonists, cell-based qHTS assay (AID 1963589); note: nearly all actives have a fitted effect of over 35% in size
Method in brief: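 Agonist-mode qHTS in CHO cells stably carrying human muscarinic M1. Intracellular calcium is tracked by fluorescence every second after compound transfer; each compound runs at 15 concentrations in three independent runs.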

[19] = cAMP Responsive Elements (CRE) small molecule agonists, cell-based qHTS assay (AID 1963590)
Method in brief: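 Agonist mode qHTS in CRE-bla HEK 293T cells: compounds dosed from DMSO for 3 h at 37 C/5% CO2, followed by LiveBLAzer B/G FRET substrate for 2 h at room temperature.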

[20] = cAMP Responsive Elements (CRE) small molecule antagonists, cell-based qHTS assay (AID 1963591; active = well fitted inhibition curve with a large enough effect in the signal ratio in the repeat runs, not every such curve was filed as active; the % refers to the signal ratio)
Method in brief: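 Antagonist mode: test compounds are co-incubated with the adenylyl cyclase activator NKH477 (0.25 uM final) on CRE-bla HEK293T cells for 3 h at 37 °C, followed by LiveBLAzer substrate loading.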
% is set by controls: 0 for no effect and ±100 for the full control effect.

Chain of Beta-2 adrenergic receptor (Homo sapiens) (P07550 whole entry, looked up): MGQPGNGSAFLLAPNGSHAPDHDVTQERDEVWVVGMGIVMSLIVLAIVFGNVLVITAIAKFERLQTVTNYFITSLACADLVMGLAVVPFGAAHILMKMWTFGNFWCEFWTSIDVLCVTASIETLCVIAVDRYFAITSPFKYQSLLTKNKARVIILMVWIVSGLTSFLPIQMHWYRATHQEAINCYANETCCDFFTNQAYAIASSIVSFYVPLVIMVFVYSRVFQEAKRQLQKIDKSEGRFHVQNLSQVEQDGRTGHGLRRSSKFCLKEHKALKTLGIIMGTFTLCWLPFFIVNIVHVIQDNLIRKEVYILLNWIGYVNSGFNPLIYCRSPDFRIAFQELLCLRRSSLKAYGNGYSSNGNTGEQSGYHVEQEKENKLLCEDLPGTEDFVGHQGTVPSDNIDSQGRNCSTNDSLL
Chain of 5-hydroxytryptamine receptor 2A (Homo sapiens) (P28223 whole entry, looked up): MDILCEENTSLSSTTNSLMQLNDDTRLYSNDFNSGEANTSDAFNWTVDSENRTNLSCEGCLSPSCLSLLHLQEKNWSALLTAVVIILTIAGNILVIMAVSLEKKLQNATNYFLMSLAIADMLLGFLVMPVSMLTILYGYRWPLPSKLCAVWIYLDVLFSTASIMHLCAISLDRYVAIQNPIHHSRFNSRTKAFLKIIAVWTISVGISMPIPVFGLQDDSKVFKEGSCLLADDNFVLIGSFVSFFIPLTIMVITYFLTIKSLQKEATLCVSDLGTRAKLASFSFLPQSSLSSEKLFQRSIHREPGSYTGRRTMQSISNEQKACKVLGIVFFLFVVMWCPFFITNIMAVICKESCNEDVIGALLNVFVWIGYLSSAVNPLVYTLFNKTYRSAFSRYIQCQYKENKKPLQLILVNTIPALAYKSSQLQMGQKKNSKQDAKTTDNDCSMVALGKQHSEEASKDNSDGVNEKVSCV
Chain of Muscarinic acetylcholine receptor M1 (Homo sapiens) (P11229 whole entry, looked up): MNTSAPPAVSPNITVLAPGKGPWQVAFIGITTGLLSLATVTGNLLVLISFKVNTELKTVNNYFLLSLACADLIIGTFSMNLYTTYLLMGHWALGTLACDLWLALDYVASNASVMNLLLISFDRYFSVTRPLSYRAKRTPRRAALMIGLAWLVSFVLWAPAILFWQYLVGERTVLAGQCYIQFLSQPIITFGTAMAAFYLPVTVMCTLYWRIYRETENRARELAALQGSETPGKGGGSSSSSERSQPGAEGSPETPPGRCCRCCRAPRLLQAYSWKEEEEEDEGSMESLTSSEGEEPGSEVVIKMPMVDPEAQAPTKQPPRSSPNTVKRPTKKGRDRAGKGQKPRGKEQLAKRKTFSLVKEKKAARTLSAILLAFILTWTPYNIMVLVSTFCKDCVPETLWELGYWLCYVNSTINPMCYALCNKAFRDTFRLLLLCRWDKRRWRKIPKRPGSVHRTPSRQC
Chain of D(2) dopamine receptor (Homo sapiens) (P14416 whole entry, looked up): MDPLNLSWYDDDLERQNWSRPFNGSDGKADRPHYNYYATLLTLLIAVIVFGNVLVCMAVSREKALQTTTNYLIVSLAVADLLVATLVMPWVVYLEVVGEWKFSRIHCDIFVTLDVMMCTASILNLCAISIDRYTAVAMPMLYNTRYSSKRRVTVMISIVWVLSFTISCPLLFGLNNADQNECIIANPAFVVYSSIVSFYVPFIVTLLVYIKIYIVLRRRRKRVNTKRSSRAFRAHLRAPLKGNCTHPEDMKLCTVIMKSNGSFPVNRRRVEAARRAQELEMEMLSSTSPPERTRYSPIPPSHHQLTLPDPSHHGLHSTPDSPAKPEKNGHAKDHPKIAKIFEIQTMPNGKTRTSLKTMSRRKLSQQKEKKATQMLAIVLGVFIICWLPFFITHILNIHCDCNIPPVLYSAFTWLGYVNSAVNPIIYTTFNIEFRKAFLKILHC
Chain of Gonadotropin-releasing hormone receptor (Homo sapiens) (P30968 whole entry, looked up): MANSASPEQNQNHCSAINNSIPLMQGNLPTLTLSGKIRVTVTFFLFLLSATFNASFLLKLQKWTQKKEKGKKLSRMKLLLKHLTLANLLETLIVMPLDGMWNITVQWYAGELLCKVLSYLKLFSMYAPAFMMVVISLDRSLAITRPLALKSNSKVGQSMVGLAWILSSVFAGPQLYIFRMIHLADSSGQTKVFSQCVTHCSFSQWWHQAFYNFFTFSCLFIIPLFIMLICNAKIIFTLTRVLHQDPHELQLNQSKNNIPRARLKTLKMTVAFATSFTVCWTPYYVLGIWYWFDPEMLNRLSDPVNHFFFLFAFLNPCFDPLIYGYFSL
Chain of KiSS-1 receptor (Homo sapiens) (Q969F8 whole entry, looked up): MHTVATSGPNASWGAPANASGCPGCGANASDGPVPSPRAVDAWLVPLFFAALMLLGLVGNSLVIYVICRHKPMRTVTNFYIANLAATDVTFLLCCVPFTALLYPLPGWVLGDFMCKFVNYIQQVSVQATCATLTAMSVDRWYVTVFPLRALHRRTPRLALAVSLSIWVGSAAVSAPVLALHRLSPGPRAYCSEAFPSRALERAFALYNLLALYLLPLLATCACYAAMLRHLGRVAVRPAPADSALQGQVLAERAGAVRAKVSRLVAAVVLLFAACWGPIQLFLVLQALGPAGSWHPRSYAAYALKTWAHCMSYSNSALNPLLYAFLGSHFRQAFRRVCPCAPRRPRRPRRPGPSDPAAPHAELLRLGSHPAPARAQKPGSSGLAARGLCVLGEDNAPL

CC1=C(CC(=O)O)c2cc(F)ccc2/C1=C\c1ccc(S(C)=O)cc1 (centres undefined)
inactive: Potency [1] | Potency [2] | Potency [3] | Potency [4] | Potency [5] | Potency [6] | Potency [7] | Potency [8] | Potency [9] | Potency [10] | Potency [11] | Potency [12] | Potency [13]

CCN(CC)CC(=O)Oc1ccc(NC(C)=O)cc1
inactive: Potency [1] | Potency [2] | Potency [3] | Potency [4] | Potency [5] | Potency [6] | Potency [7] | Potency [8] | Potency [9] | Potency [14] | Potency [15] | Potency [16] | Potency [17] | Potency [18] | Potency [19] | Potency [20] | Potency [12] | Potency [13]

CC(C)(c1ccc(O)cc1)c1ccc(O)cc1
inactive: Potency [1] | Potency [3] | Potency [4] | Potency [5] | Potency [6] | Potency [7] | Potency [8] | Potency [9] | Potency [19] | Potency [20] | Potency [10] | Potency [12] | Potency [13]
inactive and 62.2 µM (active): Potency [2]

O=C(O)CCS
active: Potency [15] 3.41 µM
inactive: Potency [1] | Potency [2] | Potency [3] | Potency [4] | Potency [5] | Potency [6] | Potency [7] | Potency [9] | Potency [14] | Potency [16] | Potency [17] | Potency [18] | Potency [19] | Potency [20] | Potency [10] | Potency [11] | Potency [12] | Potency [13]

C=CC(O)CCCCC (centres undefined)
inactive: Potency [1] | Potency [2] | Potency [3] | Potency [4] | Potency [5] | Potency [6] | Potency [7] | Potency [9] | Potency [14] | Potency [15] | Potency [16] | Potency [18] | Potency [19] | Potency [20] | Potency [10] | Potency [11] | Potency [12] | Potency [13]

COc1ccc2cccc(CCNC(C)=O)c2c1
inactive: Potency [1] | Potency [2] | Potency [3] | Potency [4] | Potency [5] | Potency [6] | Potency [7] | Potency [9] | Potency [14] | Potency [15] | Potency [16] | Potency [17] | Potency [18] | Potency [19] | Potency [20] | Potency [10] | Potency [11] | Potency [12] | Potency [13]

N[C@H](C(=O)O)c1ccc(O)cc1
inactive: activity change, negative = cytotoxicity [1] 7.62% [at 19 µM] | activity, positive = activation [2] 16.5% [at 19 µM] | activity change [3] -1.58% [at 11.8 µM, stronger effect = higher value] | activation [4] 3.74% [at 15.8 µM] | activation [5] 0.205% [at 11.8 µM] | activation [6] 0.205% [at 13.5 µM] | activation [7] 0.317% [at 13.6 µM] | activity change, negative = cytotoxicity [9] -1.01% [at 13.5 µM] | activation [14] -1.96% [at 13.5 µM] | activity, negative = inhibition [15] 57.4% [at 12.7 µM] | activation [16] -0.912% [at 15.9 µM] | activity, negative = inhibition [17] 8.36% [at 12.6 µM] | activation [19] -0.179% [at 19 µM] | activity change, negative = inhibition [20] 0.811% [at 18.9 µM] | activity change, negative = inhibition [10] -0.335% [at 19 µM] | activation [11] 19.3% [at 19 µM] | activation [12] -12.3% [at 19 µM] | activity change, negative = inhibition [13] 7.69% [at 18.9 µM]
